The full ranking holds about 18,000 sequences; the median of “log2 normalized intensity” is about 0.36, and the highest 2% start at about 7.3. Only a selection was taken, and the highest values are over-represented in it overall.

Data on 46 sequences can be found in article PMC10726135, “HNF4α isoforms regulate the circadian balance between carbohydrate and lipid metabolism in the liver”.

The experiment addresses T1, HNF4alpha8 (COS-7 nuclear extract) (Homo sapiens, UniProt P41235-5 1-452).
T1 sequence: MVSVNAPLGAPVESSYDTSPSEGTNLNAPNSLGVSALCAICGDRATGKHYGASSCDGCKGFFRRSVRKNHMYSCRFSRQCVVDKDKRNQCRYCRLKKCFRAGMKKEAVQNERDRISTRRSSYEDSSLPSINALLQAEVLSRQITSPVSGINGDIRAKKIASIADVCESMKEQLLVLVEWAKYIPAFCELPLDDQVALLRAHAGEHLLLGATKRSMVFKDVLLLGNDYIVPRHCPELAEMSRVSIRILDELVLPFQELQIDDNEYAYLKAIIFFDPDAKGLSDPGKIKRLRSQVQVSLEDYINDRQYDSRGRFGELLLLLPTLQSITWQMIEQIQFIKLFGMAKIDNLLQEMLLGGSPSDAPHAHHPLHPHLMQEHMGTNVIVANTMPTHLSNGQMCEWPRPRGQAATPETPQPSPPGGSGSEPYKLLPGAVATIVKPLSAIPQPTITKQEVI
In words: protein-binding microarray; COS-7 nuclear extract on double-stranded Agilent 4x180k PBM; binding buffer, salt, pH and temperature not given in the material; high values mean tight binding. The note with it: chain copies: 2; label: 3' end of strand 1 on the slide; dsDNA, one strand shown. An outline of the steps:
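A custom Agilent SurePrint G3 4x180k array, spotted in quadruplicate with ~44,000 test sequences as ~60-nt oligonucleotides made double-stranded, was incubated with nuclear extracts. The extracts came from COS-7 cells transiently transfected by CaPO4 with a human HNF4α isoform expression vector. Bound HNF4α was imaged on an Agilent G2565CA scanner at 2-µm resolution, and the binding signal was taken as Agilent software's background-corrected, normalized gProcessedSignal.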
In the case of “GGACTTGATCCATTCTACCCCTGTGGTTGAGCCTAGGGAGATTAGAGTATCGGTCGA”, the binding signal worked out at 2.5 log2 normalized intensity. In the case of “AGAACCTGCCCATGACCTTTGGACTGTGACGCCTAGGGAGATTAGAGTATCGGTCGA”, the binding signal amounted to 10.2 log2 normalized intensity. For the sequence “CCCTCTGAGTGTTTGACCTTTCACCCAGAAGCCTAGGGAGATTAGAGTATCGGTCGA”, the binding signal was found to be 7.2 log2 normalized intensity. For the sequence “CCTAAATCTAAGCTGGACTTTGAACTTCATGCCTAGGGAGATTAGAGTATCGGTCGA”, the binding signal was determined as 9.68 log2 normalized intensity. As for “TTTGTCAAATGCTTCCAAGAATTTAAGAGAGCCTAGGGAGATTAGAGTATCGGTCGA”, the binding signal was found to be -0.862 log2 normalized intensity. Consider “GAATGCAACCACACCAACATGGACTTTGTCGCCTAGGGAGATTAGAGTATCGGTCGA”, for which the binding signal is 6.59 log2 normalized intensity. As for “CTTATCTACTTTAAGATTTGACCCTTGGCCGCCTAGGGAGATTAGAGTATCGGTCGA”, the binding signal came out at 7.78 log2 normalized intensity. For “AAGCACATACTTCTTCCTGTTTGACCTTCGGCCTAGGGAGATTAGAGTATCGGTCGA”, the binding signal was found to be 5.61 log2 normalized intensity.

“ACTGTAACCTTTGCCCCCCTGGGCTCAAGCGCCTAGGGAGATTAGAGTATCGGTCGA”: the binding signal came out at 6.27 log2 normalized intensity.

Consider “ATGGTGACCATGTGATGTGAAGAGTGTGGAGCCTAGGGAGATTAGAGTATCGGTCGA”, for which the binding signal was 1.31 log2 normalized intensity. On to “GAGAGTTCCCTTGGAATGCCAGATGACCTTGCCTAGGGAGATTAGAGTATCGGTCGA”, for which the binding signal was determined as 4.6 log2 normalized intensity. In the case of “AGTCACACACACCTGTGTCCCCCAGGTCCAGCCTAGGGAGATTAGAGTATCGGTCGA”, the binding signal is 3.56 log2 normalized intensity. For “TGGGCTCCTGCCTTGGAGAAGTGAACTTTGGCCTAGGGAGATTAGAGTATCGGTCGA”, the binding signal is 5.62 log2 normalized intensity.

For “AATTTGAACCAAGATCTGTGAAAGAAAAGTGCCTAGGGAGATTAGAGTATCGGTCGA”, the binding signal was found to be -0.147 log2 normalized intensity. For the sequence “TTTATAATCCTAGCTTGGTTTTTCTGGGACGCCTAGGGAGATTAGAGTATCGGTCGA”, the binding signal stood at 0.942 log2 normalized intensity.

Take “CTTATAAATCTTCAACTGGAGGATAAAGTTGCCTAGGGAGATTAGAGTATCGGTCGA”: the binding signal was determined as 1.09 log2 normalized intensity.

As to “AGACCTTTGACATCACCTAACTTGTGGCTGGCCTAGGGAGATTAGAGTATCGGTCGA”, the binding signal amounted to 1.49 log2 normalized intensity. For “TATTTGCTCACCAGTGACCAATAATGTAATGCCTAGGGAGATTAGAGTATCGGTCGA”, the binding signal was 0.199 log2 normalized intensity. For the sequence “TCTGCAGCAGATGGCCAGCCTTTGGACTTTGCCTAGGGAGATTAGAGTATCGGTCGA”, the binding signal is 8.08 log2 normalized intensity.

As for “TCTCTGGGTCAAAGGTCATCGCACCGGCAGGCCTAGGGAGATTAGAGTATCGGTCGA”, the binding signal was found to be 7.54 log2 normalized intensity. Take “ATGACCTTTACCCCCATTTGGTAATGGGCCGCCTAGGGAGATTAGAGTATCGGTCGA”: the binding signal came to 5.46 log2 normalized intensity.

With “GAGACCCATTTTGGACTTTGACCTCCAAAAGCCTAGGGAGATTAGAGTATCGGTCGA”, the binding signal is 11.3 log2 normalized intensity.

For the sequence “CTTTCCTGGTGCCTCCTTATCTCCCCAACTGCCTAGGGAGATTAGAGTATCGGTCGA”, the binding signal was found to be 3.48 log2 normalized intensity.

Take “TTTTTTTTCTTAATTGCCCTTTGCCCTTTGGCCTAGGGAGATTAGAGTATCGGTCGA”: the binding signal came to 9.03 log2 normalized intensity. With “GTGTTTGTCCTTTGTTGCAATGCTGGAACAGCCTAGGGAGATTAGAGTATCGGTCGA”, the binding signal was 1.28 log2 normalized intensity. For the sequence “AACATGGACTTTGTTGTTTGCCTCTGAAAAGCCTAGGGAGATTAGAGTATCGGTCGA”, the binding signal was determined as 2.8 log2 normalized intensity. Consider “GGAGGGAACAGCAAGACTTTGGCCCTGCAGGCCTAGGGAGATTAGAGTATCGGTCGA”, for which the binding signal was determined as 0.278 log2 normalized intensity. The figure for “AATAGCCCCAAATTCCTTTCAAACTGTATTGCCTAGGGAGATTAGAGTATCGGTCGA” is 1.37 log2 normalized intensity; for “CTGATTTAGCTATTTGACCTTCGGCCTCAAGCCTAGGGAGATTAGAGTATCGGTCGA” it is 8.73 log2 normalized intensity.

On to “TGTCCCTCCTGACCTTTGGACTTGATAGAGGCCTAGGGAGATTAGAGTATCGGTCGA”, for which the binding signal was determined as 9.7 log2 normalized intensity. With “ATACAGAATCAATGCCTGATTCCAAAGTCCGCCTAGGGAGATTAGAGTATCGGTCGA” the figure was 6.36 log2 normalized intensity; with “TGTCAGGAACAACTTCGGGAATCTGACCTTGCCTAGGGAGATTAGAGTATCGGTCGA”, 4.3 log2 normalized intensity; with “GTCCACACATTCCTAGACCTTTGACCTTTAGCCTAGGGAGATTAGAGTATCGGTCGA”, 8.88 log2 normalized intensity. The figure for “TACAGAATTCTCATGGAGGACTTTGGCCTTGCCTAGGGAGATTAGAGTATCGGTCGA” is 7.81 log2 normalized intensity. As to “GCCTGCCCCTCTGACCTCTCCTCCTACCTTGCCTAGGGAGATTAGAGTATCGGTCGA”, the binding signal was 3.39 log2 normalized intensity.

With “GTACCTTGACCTTCTCTGTTAACCCTTTGCGCCTAGGGAGATTAGAGTATCGGTCGA”, the binding signal came to 4.52 log2 normalized intensity. Regarding “AGGTTCCTCGCCTATGGTATGTATGGAATGGCCTAGGGAGATTAGAGTATCGGTCGA”, the binding signal was determined as 2.2 log2 normalized intensity.

Turning to “GTCAAATCACTGAAGCGACCCCTCGAGGCAGCCTAGGGAGATTAGAGTATCGGTCGA”, the binding signal was determined as 1.82 log2 normalized intensity.

Consider “CCCCCCAAGTTGAAGCCATCCTCCCACCTCGCCTAGGGAGATTAGAGTATCGGTCGA”, for which the binding signal came to 5.73 log2 normalized intensity. With “TTTTCTTGGACTTTGGTCATCCTTTACTTTGCCTAGGGAGATTAGAGTATCGGTCGA” the figure was 6.91 log2 normalized intensity; with “CCCCAAAAACTTGGACTCTATAGCCTATGCGCCTAGGGAGATTAGAGTATCGGTCGA”, 2.66 log2 normalized intensity. Take “TCCTCTATCTTCAAAGCCAGCAACGGTGAGGCCTAGGGAGATTAGAGTATCGGTCGA”: the binding signal was found to be 0.0395 log2 normalized intensity. With “CTATTCTCTAAACTCTGGGCTCTATTTGGAGCCTAGGGAGATTAGAGTATCGGTCGA” the figure was 0.51 log2 normalized intensity; with “ACAAAGAAATGTAACCTTTGGCCAATTGCAGCCTAGGGAGATTAGAGTATCGGTCGA”, 5.13 log2 normalized intensity; with “CAGAAGCAATCACAAGGAATGCCCTTATCTGCCTAGGGAGATTAGAGTATCGGTCGA”, 2.11 log2 normalized intensity. As for “GCCACCCTCTGGCCACCAGTTATTCATGTCGCCTAGGGAGATTAGAGTATCGGTCGA”, the binding signal stood at 0.887 log2 normalized intensity.
